For orientation: AC50 means the concentration at which the activity in the assay is half-maximal.

Read-out in test [1]: E-selectin (Homo sapiens) (UniProt P16581)
Description: BSK_LPS_Eselectin: BioMAP Diversity Plus: LPS Assay for Eselectin Biomarker Activity (AID 2283077). To be noted: primary human HUVEC with PBMC; actives raise or lower the signal. An outline of the steps:
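Signal of E-selectin, detected by ELISA, served as the endpoint; cells were umbilical vein endothelium with PBMC, read 24 h after treatment. DMSO defined baseline, and both increases and decreases were fitted.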

Read-out in test [2]: Interleukin-8 (IL8), CXCL8 (gene 3576)
Description: BSK_LPS_IL8: BioMAP Diversity Plus: LPS Assay for Interleukin-8 (IL8) Biomarker Activity (AID 2283078). To be noted: primary human HUVEC with PBMC; actives raise or lower the signal. An outline of the steps:
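Endothelial cells and PBMC from human donors are co-cultured, treated with chemicals and LPS, then assayed for IL-8 by ELISA after 24 h. Parallel SRB staining (0.1% SRB after 10% TCA fixation, 560 nm) flags cytotoxicity.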

A short description of test [3]: BSK_LPS_SRB: Viability Assessment in the BioMAP Diversity Plus: LPS Assay (AID 2283079).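 Note: total protein by sulforhodamine B absorbance as a cytotoxicity measure; measured one day after compound addition; fitted in both directions against DMSO so loss or gain of signal counts.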 To be noted: primary human HUVEC with PBMC. An outline of the steps: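 Overt cytotoxicity was gauged by sulforhodamine B total-protein staining in a primary human vascular endothelial and mononuclear cell co-culture 24 h post-dosing. Activity was fitted in both directions relative to DMSO.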

Read-out in test [4]: Interleukin-1 alpha (IL1a), IL1A (gene 3552)
Description: BSK_LPS_IL1a: BioMAP Diversity Plus: LPS Assay for Interleukin-1 alpha (IL1a) Biomarker Activity (AID 2283080). To be noted: primary human HUVEC with PBMC; actives raise or lower the signal. An outline of the steps:
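Measured: IL-1 alpha via ELISA at 24 h in LPS-activated human umbilical vein endothelium–PBMC co-culture. Baseline: DMSO, bidirectional fitting.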

Read-out in test [5]: Monocyte Chemoattractant Protein-1 (MCP1), CCL2 (gene 6347)
The test is described as follows: BSK_LPS_MCP1: BioMAP Diversity Plus: LPS Assay for Monocyte Chemoattractant Protein-1 (MCP1) Biomarker Activity (AID 2283081).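 For AC50: secreted MCP-1 protein quantified by ELISA in culture supernatant.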 To be noted: primary human HUVEC with PBMC; actives raise or lower the signal. A digest of the protocol:
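LPS-stimulated HUVEC/PBMC co-culture; chemical, 24 h; MCP-1 by ELISA; bidirectional fit vs DMSO; cytotoxicity via SRB (0.1% stain, 10% TCA fix, 560 nm) in parallel wells.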

Read-out in test [6]: Macrophage colony-stimulating factor (MCSF), CSF1 (gene 1435)
Description: BSK_LPS_MCSF: BioMAP Diversity Plus: LPS Assay for Macrophage colony-stimulating factor (MCSF) Biomarker Activity (AID 2283083). To be noted: primary human HUVEC with PBMC; actives raise or lower the signal. A digest of the protocol: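 Compound is added to a human vascular primary co-culture of umbilical vein endothelium and blood mononuclear cells. After 24 h, M-CSF is quantified by ELISA. Signal changes are fitted in both directions against DMSO.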

Read-out in test [7]: Tissue Factor, F3 (gene 2152)
Description: BSK_LPS_TissueFactor: BioMAP Diversity Plus: LPS Assay for Tissue Factor Biomarker Activity (AID 2283084). To be noted: primary human HUVEC with PBMC; actives raise or lower the signal. A digest of the protocol: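 In this co-culture system of umbilical vein endothelium with PBMC, stimulated with LPS, cell-surface CD142 is detected by ELISA at 24 h. Endpoint values derive from bidirectional fitting, DMSO serving as baseline.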

Read-out in test [8]: Vascular cell adhesion molecule 1 (VCAM1), VCAM1 (gene 7412)
The test is described as follows: BSK_LPS_VCAM1: BioMAP Diversity Plus: LPS Assay for Vascular cell adhesion molecule 1 (VCAM1) Biomarker Activity (AID 2283086). To be noted: primary human HUVEC with PBMC; actives raise or lower the signal. An outline of the steps: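 ELISA read-out of VCAM-1 at 24 h post-dosing in an LPS-driven HUVEC/PBMC primary human co-culture; gain or loss of signal fitted bidirectionally against DMSO baseline. Cytotoxicity tracked in parallel cultures by SRB total-protein staining.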

Read-out in test [9]: Tumor necrosis factor (Homo sapiens) (UniProt P01375)
Description: BSK_LPS_TNFa: BioMAP Diversity Plus: LPS Assay for Tumour Necrosis Factor alpha (TNFa) Biomarker Activity (AID 2283085).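 For AC50: TNFa protein level quantified by ELISA in the co-culture.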 To be noted: primary human HUVEC with PBMC; actives raise or lower the signal. An outline of the steps:
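HUVEC/PBMC co-culture, LPS-stimulated; 24 h post-dose; TNFa by ELISA; gain or loss of signal fitted bidirectionally vs DMSO baseline.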

Test [10] can be described thus: BSK_LPS_PGE2: BioMAP Diversity Plus: LPS Assay for Prostaglandin E2 (PGE2) Biomarker Activity (AID 2283082). To be noted: primary human HUVEC with PBMC; actives raise or lower the signal. A digest of the protocol: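 ELISA read-out of PGE2 from human umbilical vein endothelial cells co-cultured with peripheral blood mononuclear cells under LPS, 24 h post-dose. Gain or loss of signal scored relative to DMSO baseline.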

SMILES strings stand for the structures. Calls of active or inactive are those of the source. Rule for the calls: active = hit-call score of the fitted dose curve at least 0.9, where 1 is the maximum; inactive = score below 0.9.

Sequence of E-selectin (Homo sapiens) (P16581 whole entry, looked up): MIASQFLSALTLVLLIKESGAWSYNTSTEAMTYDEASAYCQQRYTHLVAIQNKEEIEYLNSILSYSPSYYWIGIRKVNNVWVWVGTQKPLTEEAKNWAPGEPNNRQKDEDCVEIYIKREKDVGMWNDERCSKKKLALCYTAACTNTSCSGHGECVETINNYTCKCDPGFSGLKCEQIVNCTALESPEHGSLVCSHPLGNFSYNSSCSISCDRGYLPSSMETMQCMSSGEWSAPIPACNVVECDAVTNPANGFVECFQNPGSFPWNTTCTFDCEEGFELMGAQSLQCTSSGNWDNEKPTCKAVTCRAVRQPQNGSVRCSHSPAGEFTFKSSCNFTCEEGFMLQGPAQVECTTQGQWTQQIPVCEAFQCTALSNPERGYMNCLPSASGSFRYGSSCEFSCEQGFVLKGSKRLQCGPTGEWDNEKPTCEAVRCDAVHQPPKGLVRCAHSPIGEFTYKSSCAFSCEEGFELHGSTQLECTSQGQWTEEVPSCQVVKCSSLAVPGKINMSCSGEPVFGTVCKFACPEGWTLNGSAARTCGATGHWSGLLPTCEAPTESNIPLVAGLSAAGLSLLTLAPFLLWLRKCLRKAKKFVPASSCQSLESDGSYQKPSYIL
Sequence of Tumor necrosis factor (Homo sapiens) (P01375 whole entry, looked up): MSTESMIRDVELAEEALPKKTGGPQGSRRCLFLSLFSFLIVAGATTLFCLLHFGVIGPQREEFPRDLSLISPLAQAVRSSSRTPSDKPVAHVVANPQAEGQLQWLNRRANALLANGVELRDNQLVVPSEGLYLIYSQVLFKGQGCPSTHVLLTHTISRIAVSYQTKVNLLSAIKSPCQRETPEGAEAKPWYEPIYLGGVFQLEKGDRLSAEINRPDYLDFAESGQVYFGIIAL

`CCCC(=O)O`: the outcome in test [1], in [2], in test [3], in test [4], in [5] and in [6] was inactive. Moreover, the outcome in test [7] and in test [8] was inactive.
Take `OCC(O)CO`: the outcome in test [1], in test [2], in test [3], in [4], in test [5] and in test [6] was inactive. The outcome in test [7], in test [9] and in [8] was inactive.
For `Cc1cn([C@H]2C=C[C@@H](CO)O2)c(=O)[nH]c1=O`, the result in test [1], in test [2], in test [4], in [5], in [6] and in [7] was inactive. Also, the outcome in [9] and in [8] was inactive.
Turning to `Nc1nc(=S)c2[nH]cnc2[nH]1`, the outcome in test [1], in [2], in [3], in test [4], in [5] and in test [6] was inactive. In addition, the outcome in test [7] and in test [8] was inactive.
In the case of `O=C(O)CN(CC(=O)O)CC(=O)O`, the outcome in test [1], in test [2], in [3], in [4], in [5] and in test [6] was inactive. Also, the result in test [7] and in test [8] was inactive.
With `COC(=O)CCCC(=O)OC`, the outcome in [1], in test [2], in test [3], in [4], in [5] and in test [6] was inactive. Besides, the result in [7], in test [9] and in test [8] was inactive.
Turning to `Cn1cnc2c1c(=O)[nH]c(=O)n2C`, the outcome in test [1], in test [2], in [3], in test [4], in test [5] and in test [6] was inactive. In addition, the outcome in test [7], in test [9] and in test [8] was inactive.
With `COc1ccc(C(=O)Nc2nc3ccccc3c(NCc3ccccc3)c2C#N)cc1`, the result in [1], in test [2], in test [3], in [4], in test [5] and in [7] was inactive. Also, the concentration at half-maximal activity (AC50) in test [6] was 3.97 µM (active); in test [8], 4.78 µM (active).
`Nc1nc(Cl)nc2c1ncn2[C@H]1C[C@H](O)[C@@H](CO)O1`: the outcome in test [1] and in test [8] was inactive. The AC50 in test [2] is 0.628 µM (active); in test [3], 0.814 µM (active); in test [4] it was 1.68 µM (active); in [5], 0.659 µM (active); in test [6] it was 1.08 µM (active); in [7] it was 3.37 µM (active).
`Cc1ccc(-c2cc(C(F)(F)F)nn2-c2ccc(S(N)(=O)=O)cc2)cc1`: the concentration at half-maximal activity (AC50) in test [1] is 30.9 µM (active); in [2], 35.6 µM (active); in [3], 29.2 µM (active); in test [4], 30.5 µM (active); in test [6] it was 29.7 µM (active); in test [7] it was 30.7 µM (active). The AC50 in test [8] was 31.7 µM (active).
Consider `Cc1cc(Cc2ccc(N)c(C)c2)ccc1N`, for which the result in [1], in [2], in [3], in test [4], in test [5] and in test [7] was inactive. Besides, the outcome in test [8] was inactive.
Take `CC(=O)OCC(COC(C)=O)OC(C)=O`: the outcome in test [1], in [2], in [3], in test [4], in [5] and in test [6] was inactive. In addition, the outcome in test [7] and in test [8] was inactive.
`CN(C)CCCN(C)CCCN(C)C`: the result in [1], in [2], in [3], in [4], in test [5] and in [6] was inactive. In addition, the result in [7], in test [9] and in test [8] was inactive.
On to `O=C(Oc1ccccc1)c1cccc(C(=O)Oc2ccccc2)c1`, for which the result in [1], in test [2], in test [3], in test [4], in [5] and in test [6] was inactive. Besides, the result in [7] and in [8] was inactive.
For the compound `NC(=Nc1ccccc1)Nc1ccccc1`, the outcome in test [1], in test [2], in test [3], in test [4], in test [5] and in [7] was inactive. In addition, the result in [8] was inactive. Moreover, the AC50 in [6] was 5.45 µM (active).
With `CCCCCCCCCCCCCCCCO`, the result in test [1], in test [2], in [3], in test [4], in [5] and in test [6] was inactive. Also, the result in test [7], in test [9] and in test [8] was inactive.
For `NCCOCCOCCN`, the result in test [1], in test [2], in test [3], in [4], in test [5] and in test [6] was inactive. The outcome in test [7] and in test [8] was inactive.
As for `CN(C)CCCN1c2ccccc2Sc2ccc(Cl)cc21`, the outcome in test [1], in [10] and in test [7] was inactive. In addition, the concentration at half-maximal activity (AC50) in test [2] was 23.9 µM (active); in [3], 24.9 µM (active); in test [5] it was 26 µM (active); in test [6], 30.1 µM (active); in [9], 27.8 µM (active); in [8], 29.9 µM (active).
In the case of `CC(C)c1cccc(C(C)C)c1NC(=O)NS(=O)(=O)c1cc(C(C)(C)O)co1`, the AC50 is 0.148 µM (active) in [1] and 0.152 µM (active) in [2]. In addition, the result in test [3], in test [4], in test [5], in test [6], in test [7] and in test [8] was inactive.
As to `CCC(C)N(C)C(=O)c1cc2ccccc2c(-c2ccccc2Cl)n1` (stereo not drawn), the outcome in test [1], in [2], in test [3], in [4], in test [5] and in [6] was inactive. For the same compound, the outcome in [7] and in [8] was inactive.
Turning to `CC(C)c1cccc(C(C)C)c1`, the outcome in test [1], in test [2], in test [3], in [4], in [5] and in test [6] was inactive. In addition, the outcome in test [7], in test [9] and in test [8] was inactive.
Regarding `CCOCCOCCO`, the result in test [1], in [2], in test [3], in test [4], in test [5] and in test [6] was inactive. The outcome in test [7], in [9] and in [8] was inactive.
Consider `CCN(CC)CCOc1ccc(C(=C(Cl)c2ccccc2)c2ccccc2)cc1`, for which the concentration at half-maximal activity (AC50) in [1] is 13.3 µM (active); in [2], 11.3 µM (active); in test [3] it was 10.4 µM (active); in test [4] it was 8.81 µM (active); in [5], 14.3 µM (active); in test [6] it was 9.21 µM (active). In addition, the AC50 was 29.8 µM (active) in test [7] and 13.2 µM (active) in test [8].
For the compound `CN(C)C(=O)NC1(c2ccccc2)CCN(CCC[C@]2(c3ccc(Cl)c(Cl)c3)CCCN(C(=O)c3ccccc3)C2)CC1`, the outcome in test [1], in [3], in test [4], in [5], in test [6] and in test [7] was inactive. In addition, the AC50 was 8.1 µM (active) in test [2] and 6.96 µM (active) in test [8].

(Values after PubChem BioAssay (EPA / NIEHS).)
